Assay outcomes from PubChem BioAssay.
BAZ2B inh: blocks human BAZ2B. actives 4.4% (n = 360,000). Potency, µM (series often up to 114 µM), without a hit: at the top dose activity change, negative = inhibition, usual class: inhibitors. AlphaScreen BAZ2B-H3K14Ac peptide displacement; note: % is set by controls: 0 for no effect and ±100 for the full control effect; nearly all actives have a fitted effect of over 60% in size
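AlphaScreen displacement of biotin-H3(5-23)K14Ac peptide (50 nM final) from BAZ2B (50 nM final) in PBS pH 7.4, 0.01% Tween-20; complex preformed 30 min RT, then compounds (top 110 uM) 30 min RT, beads 20 min dark.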
JMJD2A Tudor: inhibitors of human JMJD2A Tudor domain | AlphaScreen JMJD2A-Tudor / H3K4me3 peptide binding | Potency, µM (doses to about 114 µM), for inactives: top-dose activity change, negative = inhibition, usual class: inhibitors | actives 4.4% (n = 390,000) | AID 504339 | O75164; note: % is set by controls: 0 for no effect and ±100 for the full control effect; nearly all actives have a fitted effect of over 50% in size
Sfp inh: inhibitors of Bacillus subtilis Sfp phosphopantetheinyl transferase | Biochemical Sfp PPTase activity, qHTS | Q9F4F7 | Potency, µM, for the others: largest response in the series, negative = inhibition, hits mostly inhibitors | actives 3.5% (n = 310,000);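 note: the enzyme is Sfp with the accession as filed and its product quenches rhodamine fluorescence; 0% = enzyme reaction without inhibitor and -100% = no enzyme wells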
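Reaction rates are the 30-min fluorescence difference (ex 525, em 598 nm) in wells containing 15 nM Sfp, 5 uM rhodamine-CoA and 12.5 uM BHQ-2-YbbR at pH 7.6 with 10 mM MgCl2.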
G9a inh: blocks human histone lysine methyltransferase G9a; Q96KQ7; G9a H3K9 monomethylation, AlphaScreen, 2 h; Potency, µM (highest dose often 102 µM), for inactives: top-dose activity, negative = inhibition, actives largely listed as inhibitors; actives 8.8% (n = 350,000); AID 504332; note: % is set by controls: 0 for no effect and ±100 for the full control effect; nearly all actives have a fitted effect of over 75% in size
Target sequence (Q96KQ7 913-1193 limits assumed): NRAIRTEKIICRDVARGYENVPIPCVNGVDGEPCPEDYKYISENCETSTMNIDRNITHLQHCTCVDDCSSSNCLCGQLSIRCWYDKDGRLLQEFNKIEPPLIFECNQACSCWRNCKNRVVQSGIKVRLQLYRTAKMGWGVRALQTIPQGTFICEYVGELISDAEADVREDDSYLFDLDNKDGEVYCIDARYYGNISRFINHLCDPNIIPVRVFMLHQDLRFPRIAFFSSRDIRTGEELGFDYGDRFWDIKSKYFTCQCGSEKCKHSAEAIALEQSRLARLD
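Readings reflect AlphaScreen signal from monomethyl-H3K9 antibody detection. HMT at 20 nM; substrate b-H3K9 500 nM; cofactor SAM 20 uM; 2 h RT reaction; compounds tested as titrations in qHTS with 15 min preincubation.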
HP1b binding inh: blocks HP1-beta chromodomain binding to methylated histone tails; P83916; AlphaScreen HP1-beta / biotin-H3K9me3 peptide binding; Potency, µM (highest dose often 114 µM), for inactives: at the highest dose activity change, negative = inhibition, hits mostly inhibitors; actives 0.56% (n = 390,000); AID 540317; note: nearly all actives have a fitted effect of over 70% in size
Target sequence (P83916 whole entry, looked up): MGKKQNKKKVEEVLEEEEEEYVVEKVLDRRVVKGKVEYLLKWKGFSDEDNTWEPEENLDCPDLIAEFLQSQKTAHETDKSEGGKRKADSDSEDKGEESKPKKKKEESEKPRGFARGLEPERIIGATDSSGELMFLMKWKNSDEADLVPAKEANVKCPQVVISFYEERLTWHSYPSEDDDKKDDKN
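Compound inhibition of the preformed complex between 50 nM HP1-beta and 50 nM biotinylated H3K9me3 peptide was read by AlphaScreen. Buffer was PBS pH 7.4 with 0.01% Tween-20. Incubations ran 30 min at room temperature, with 10 ug/mL donor/acceptor beads.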
Numbers without * were called inactive; ? = inconclusive; nt = no result shown; [ ] = another dose, or the depositor's remark. In the library only some 12% were active in any assay of this set; here they are far more common. Calls come from the whole dose curve; as a rule, active = well fitted curve in the direction sought with a large enough effect; inconclusive = small, poorly fitted or top-dose-only effect, or another doubt; inactive = no such curve, though single readings can be large; an effect the other way counts as inactive or inconclusive. Potency is the fitted concentration of half-maximal effect.

SMILES	BAZ2B inh	JMJD2A Tudor	Sfp inh	G9a inh	HP1b binding inh
O=C(O)c1cc(=O)[nH]c(=O)[nH]1	nt	nt	?	12%[59 µM]	nt
COc1ccc(Cl)cc1NC(=O)CN(C)C(=O)c1cc2ccccc2cc1O	?	-36%	nt	50µM*	-9%
O=C(Oc1oc(-c2ccco2)nc1C=Nc1ccccc1)c1ccoc1	-19%	-24%	20µM*	7.1µM*	29%
COc1ccc2nc(SCC(=O)c3c(N)n(C4CC4)c(=O)[nH]c3=O)[nH]c2c1	8%	-6%	nt	7.1µM*	49%
O=C(NC(=S)N1CCN(c2ccc(O)cc2)CC1)c1ccco1	nt	-5%	nt	nt	11%
COc1ccc(S(=O)(=O)Nc2c(C(=O)O)[nH]c3ccc(OC)cc23)c(OC)c1	45µM*	18µM*	25µM*	2.2µM*	45µM*
CCC(=O)Nc1nnc2n1CCS2	-13%	20µM*	nt	25µM*	-6%[57 µM]
O=[N+]([O-])c1cccc(Cl)c1N1CCOCC1	-9%	-21%	-9%	14%	-12%
CCOCC(=O)Nc1nnc(COc2ccc(Cl)cc2)s1	-2%	?	28µM*	4µM*	?
Cc1ccc2nc(NC(=O)CSc3ncc(C(=O)Nc4ccc(F)cc4)c(=O)n3C)sc2c1	-12%	-3%	nt	4%[59 µM]	46%
Cc1cc(N/N=C/c2ccc(Cl)cc2Cl)nc(NCc2ccccc2)n1	?	-27%	?	?	9%
Cc1ccc(-c2[nH]nc(N)c2N=Nc2ccccc2C)cc1	?	25µM*	10%	?	?
O=[N+]([O-])CC(c1ccc(F)cc1)c1c[nH]c2ccccc12 (centres undefined)	-4%	-19%	14%	2%	16%
COC(=O)c1ccc(CSc2nccn2C)cc1	0%	-19%	-10%	?	17%
CCOC(=O)C1=C(C)Nc2nc3ccccc3n2C1c1ccncc1 (centres undefined)	1%	5%	5%	11%[12.7 µM]	26%
CCCCOc1ccc(C(=O)Nc2nnc3n2CCS3)cc1	4%	-14%	nt	60%[59 µM]	18%[57 µM]
Cc1cc([N+](=O)[O-])cc2c1NCC1CC=CC21 (centres undefined)	?	-32%	5%	?	7%
C#CCOc1ccc(/C=N/O)cc1Cl	0%	-11%	7%	-8%[59 µM]	15%
Cc1ccc(CNC(=O)Nc2cccs2)cc1	-7%	-25%	18µM*	?	-15%
Cc1ccc(/C=C2\SC(=O)N(CCNC(=O)C3CSC4(C)CCC(=O)N34)C2=O)cc1 (centres undefined)	-24%	-18%	nt	35µM*	13%
O=[N+]([O-])c1ccccc1CN1CCN(S(=O)(=O)c2ccccc2)CC1	nt	20µM*	nt	nt	?
C/C=C/C=C/C(=O)N1CC2(CC(c3cccc(NC(=O)/C=C/C)c3)=NO2)C[C@@H]1C(N)=O (some centres undefined)	-2%	-30%	28µM*	?	14%
CCn1cc(C(=O)OCC(=O)Nc2ccc(F)cc2F)c(=O)c2ccc(C)nc21	-6%	-16%	nt	?	46%
CCOc1ccc(/C=C2\SC(=S)N(C)C2=O)cc1OC	-11%	-18%	2%	nt	5%
CC(C)(C)c1ccc(C(=O)N2CCC(C(=O)NC3CC3)CC2)cc1	-10%	-7%	12%	22%	0%
SMILES	BAZ2B inh	JMJD2A Tudor	Sfp inh	G9a inh	HP1b binding inh
CC(=O)Nc1cc(-c2ccccc2)ccc1O	23%	-5%	-11%	28µM*	26%
NC(=O)C1CCN(C2=C(NS(=O)(=O)c3ccccc3)C(=O)c3ccccc3C2=O)CC1	40µM*	?	3%	nt	?
CCC(C(=O)Nc1ncn[nH]1)(C(F)(F)F)C(F)(F)F	4%	9%[57.1 µM]	3%	11%[2.33 µM]	16%
CC(C)OCCCN1CN(S(=O)(=O)c2cccs2)c2nc3ccccc3nc21	-24%	2%	-5%	20µM*	47%
O=C(NNc1ccccc1)C(=O)NNS(=O)(=O)c1ccc([N+](=O)[O-])cc1	-27%	3.2µM*	14%	6.3µM*	11%
CN(C)c1ccnc(Nc2ccccc2)c1C#N	-4%	-2%	-1%	-15%	37%
CC(C)(CS(=O)(=O)[O-])NC(=O)CC[N+](C)(C)CCO	2.8µM*	3.2µM*	3%	?	8.9µM*
COc1ccc(CNC(=O)Cc2cccs2)cc1OC	-3%	8%	2%	2%	16%
O=C(Oc1c(Cl)cc(Cl)c2cccnc12)N1CCOCC1	8%	-9%	25%	4%[12.7 µM]	11%
O=C(Nc1ccccc1Cl)N1CCN(c2ccc3nnc(-c4ccccc4)n3n2)CC1	-30%	-15%	6%	50µM*	26%
Cc1c(Cl)cccc1NC(=O)CC(Cc1ccccc1)C(=O)O (centres undefined)	4%	-20%	21%	24%	16%
NNC(=S)Nc1c(Br)cc(F)cc1Br	-6%	-24%	1%	35µM*	37%
COc1ccc(C2C(=O)N(C3CCCCC3)CC(=O)N2Cc2ccco2)cc1 (centres undefined)	-5%	-30%	22µM*	25µM*	9%
Cc1sc2nc(CN3CCOCC3)nc(N3CCC(C(N)=O)CC3)c2c1C	13%	-27%[57.1 µM]	-1%	-11%[59 µM]	53%
CC(=O)c1ccc(S(=O)(=O)N2Cc3ccccc3CC2C(=O)O)cc1 (centres undefined)	?	18µM*	6%	40µM*	0%
Cc1onc(-c2ccccc2Cl)c1C(=O)NC(=S)NCc1cccnc1	?	-21%	13%	11%	13%
CC(=O)C1=C(O)C(=O)N(Cc2ccccc2)C1c1ccc(Br)cc1 (centres undefined)	-12%	-25%	11%	22%[2.33 µM]	64%
CCN(C(=O)CSc1nncn1-c1ccccc1)c1c(N)n(Cc2ccccc2)c(=O)[nH]c1=O	-2%	-9%	9%	?	13%
Cc1c(N=NC2=C(O)CCCC2=O)c(=O)n(-c2ccccc2)n1C	22µM*	14µM*	14µM*	8.9µM*	?
CN(C)S(=O)(=O)c1cccc(NC(=S)Nc2cc(Cl)cc(Cl)c2)c1	1%	-17%	50µM*	?	-11%
COc1ccc(Br)cc1CNC(=O)CCC(=O)n1nc(C)c2ccccc21	-12%	-15%	-17%	?	37%
Cc1cs/c(=N\N=C2CCCCC2)n1Cc1ccco1	45µM*	?	6%	?	?
COc1ccc(N2CCN(c3oc(Cc4ccccc4)nc3C#N)CC2)cc1	8.9µM*	20µM*	1%	?	-58%
COc1ccc(Cl)cc1NC(=O)CN(C)C(=O)c1cccc2cccnc12	nt	-21%	nt	nt	23%
Cc1[nH]c(C)c(S(=O)(=O)N(C)Cc2ccccc2)c1C(=O)N1CCCCC1	-18%	-24%	13%	-11%	46%
